{"source": "PubChem BioAssay AID651965", "about": "(National Center for Advancing Translational Sciences (NCATS), 2013)", "note": "About 6,400 (1.9%) of roughly 340,000 compounds were called active. Roughly 4% stayed inconclusive and do not appear here. This excerpt belongs to a sample that is enriched for actives. Unmarked numbers belong to inactive results. The call rests on the fitted dose curve; in most records, active means well fitted falling curve with a large enough effect; inconclusive means small, poorly fitted or top-dose-only effect; inactive means no such curve, though single readings can be large or run the other way."}
{"target": "ATP-dependent Clp protease proteolytic subunit (Bacillus subtilis (strain 168)) (UniProt P80244)", "sequence (P80244 whole entry, looked up)": "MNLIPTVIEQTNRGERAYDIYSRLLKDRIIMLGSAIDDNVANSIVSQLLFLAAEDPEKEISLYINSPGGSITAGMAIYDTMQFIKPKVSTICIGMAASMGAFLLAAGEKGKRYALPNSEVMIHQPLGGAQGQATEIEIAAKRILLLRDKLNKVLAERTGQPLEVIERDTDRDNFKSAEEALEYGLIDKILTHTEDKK", "assay": "qHTS Assay for Activators of ClpP; further: the source files actives as falling curves though it sought activators and does not explain the sign; nearly all actives have a fitted effect of over 65% in size", "conditions": "purified B. subtilis ClpP, FRET peptide cleavage, 20 min; series mostly up to 57.5 µM; activity change, negative = active: at the top concentration", "description": "The Clp protease proteolytic subunit (ClpP) is the core unit of the Clp complex belonging to the peptidase family S14 that hydrolyzes protein into small peptides in the presence of ATP and magnesium. It is ubiquitously expressed and is the major protease in bacteria. […] Unlike common antibiotics that simply interfere with the essential enzyme activity, ADEP binding activates the ClpP core in the absence of the regulatory Clp-ATPases leading to uncontrolled proteolysis and eventually cell death. Activators binding to the docking site on ClpP can also block formation of the ClpXP and ClpA/C-P holoenzyme complexes interfering with the normal biological functions of ClpP and thus have the potential to become new anti-microbials.\nTo identify activators of ClpP, a FRET based quenching reversal assay was developed using a purified B. subtilis ClpP and a decapeptide substrate (FRET-FV). The FRET-FV is tagged with a fluorescent molecule amino benzoic acid (donor) at the N-terminus and a nitrotyrosine quencher (acceptor) at the C-terminus. FRET-FV cleaves upon activation of ClpP with ADEP treatement and reverses the quenching effect of the nitrotyrosine causing an increase in fluorescence emission signal at 430nm. This assay was used to screen the Molecular Libraries Small Molecule Repository (MLSMR).\nNIH Molecular Libraries Probe Production Centers Network [MLPCN]\nNIH Chemical Genomics Center [NCGC]\nAssay Submitter (PI): Michael Maurizi, National Cancer Institute\nTwo and a half microL/well of purified enzyme solution (final concentrations 10 microg/mL B. subtilis ClpP in 100 mM Tris/HCl pH8, 100 mM KCl, 0.05% low protease BSA, 2.5% glycerol, 0.01% Tween-20 buffer) was dispensed into 1536-well assay plates (Greiner, black solid, medium-binding plates) with Aurora Discovery BioRAPTR Flying Reagent Dispenser (FRD, Beckton-Dickenson). Compound solution (23 nL) was transferred to the assay plate using Kalypsys pin tool equipped with a 1536-pin tool. […] FRET signals at time 0 and after 20 min room temperature incubation were obtained using the PerkinElmer Envision plate reader with 320nm excitation and 430nm emission filters. Delta FRET value (Time 20 - Time 0) was calculated and normalized to the delta FRET value of positive control ADEP (5.8 microM final concentration) and negative control DMSO and no enzyme wells.", "units": {"activity change, negative = active": "%"}}
{"smiles": "O=C(c1ccc(N2CCCC2=O)cc1)N1CCN(c2ccc(C(F)(F)F)cc2[N+](=O)[O-])CC1", "activity change, negative = active": 0.9}
{"smiles": "CCc1nnc(NC(=O)CCN(c2ccc(C)cc2)S(=O)(=O)c2ccccc2)s1", "activity change, negative = active": -1.33}
{"smiles": "COc1ccc(-c2nc(SCC(=O)N3CCOCC3)n[nH]2)cc1", "Potency": "15.8 µM (active)"}
{"smiles": "O=S(=O)(c1ccc(F)cc1)N1CC=C(c2ccccc2)CC1", "activity change, negative = active": 0.167}
{"smiles": "O=C(Nc1ccccc1-c1nnn(CC(=O)N2CCN(c3ccccc3)CC2)n1)c1cccs1", "activity change, negative = active": -19.7}
{"smiles": "COc1nc(N=C(N)N)nc2c(C)cccc12", "Potency": "3.16 µM (active)"}
{"smiles": "CCc1nc2ccc(C(=O)N(C)Cc3ccco3)cn2c1N(C)C(=O)Cc1ccccc1", "activity change, negative = active": -2.03}
{"smiles": "COC(=O)c1c(C)cc(O)c(C)c1O", "activity change, negative = active": -3.9}
{"smiles": "Cc1cc2[nH]ncc2cc1NC(=S)NC(=O)c1ccccc1", "activity change, negative = active": 8.42}
{"smiles": "Cc1cc(NCc2ccco2)n2c(nc3ccccc32)c1C#N", "Potency": "28.2 µM (active)"}
{"smiles": "OC(CBr)CN1CCCCC1", "note": "(configuration not stated)", "activity change, negative = active": 0.573}
{"smiles": "Cc1nn(-c2ccccc2)c(Cl)c1/C=C/C(=O)c1ccc(O)cc1", "activity change, negative = active": -2.48}
{"smiles": "COc1cc(C(O)c2nc(-c3cnn(C)c3)cs2)ccc1F", "note": "(configuration not stated)", "activity change, negative = active": -2.24}
{"smiles": "Cc1nn(-c2ncc(C(F)(F)F)cc2Cl)c(=O)n1-c1ccccc1", "activity change, negative = active": -3.4}
{"smiles": "CN(Cc1ccccc1)C(=O)CCC1CCN(C(=O)c2ccco2)CC1", "activity change, negative = active": 1.04}
{"smiles": "COc1ccc(Cl)cc1-c1cc(C(=O)Nc2cc(OC)c(OC)c(OC)c2)[nH]n1", "activity change, negative = active": -0.634}
{"smiles": "CCC(C)CN1C(=O)CSCC1(C)C(=O)NCc1ccccc1", "note": "(configuration not stated)", "activity change, negative = active": -4.83}
{"smiles": "COc1ccc2oc(=O)c(C(=O)N3CCCc4ccccc43)cc2c1", "activity change, negative = active": -1.32}
{"smiles": "COc1ccc([C@H]2CC(=O)C[C@@H](CCn3cc(CC4CCCC4)nn3)O2)cc1", "activity change, negative = active": 0.945}
{"smiles": "CCCCCCC1(C)NC(c2ccc3c(c2)OCO3)=CC(c2ccccc2O)N1", "note": "(configuration not stated)", "activity change, negative = active": -6.14}
{"smiles": "CC(C)C1C(=O)N(Cc2cn(CCC3OCCO3)nn2)CCS(=O)(=O)N1Cc1ccc(-c2ccccc2C(F)(F)F)cc1", "note": "(configuration not stated)", "activity change, negative = active": 1.59}
{"smiles": "Cc1cc2cc3n(c2nn1)N=C(Cl)CC3", "activity change, negative = active": 4.2}
{"smiles": "COc1ccc(/C=N/NC(=O)c2ccc(Cl)cc2)cc1COC(C)=O", "Potency": "25.1 µM (active)"}
{"smiles": "CCCc1ccc(C(O)c2ncc(-c3cccc(OC)c3)[nH]2)cc1", "note": "(configuration not stated)", "activity change, negative = active": -0.496}
{"smiles": "CN(C)c1ccc(/C=C/c2sc3ccccc3[n+]2C)cc1", "activity change, negative = active": 0.862}
{"smiles": "Cc1ccc(NC(=S)NC(=O)/C=C/c2ccc(Cl)cc2)cc1", "activity change, negative = active": -2.53}
{"smiles": "COc1cccc(-c2ccc3c(c2)N(Cc2ccccc2OC)C(=O)C(C)S3)c1", "note": "(configuration not stated)", "activity change, negative = active": -0.0272}
{"smiles": "COc1cccc(NC(=O)CN(C)C(=O)c2cc(Cl)nc3ccccc23)c1", "activity change, negative = active": -5.28}
{"smiles": "O=[N+]([O-])c1ccc(CN2CC(N3CC=CC3)CS2(=O)=O)cc1", "note": "(configuration not stated)", "activity change, negative = active": 1.65}
{"smiles": "Nc1nc2c(ncn2[C@@H]2O[C@H](CNS(=O)(=O)N3CCc4ccccc4C3)[C@@H](O)[C@H]2O)c(=O)[nH]1", "activity change, negative = active": -0.922}
{"smiles": "COc1cccc(S(=O)(=O)NCc2ccc(C(=O)NCc3ccccn3)cc2)c1", "activity change, negative = active": -0.597}
{"smiles": "CCCCCCCNc1ccc(/C=C/c2ccnc3ccccc23)cc1", "activity change, negative = active": -0.676}
{"smiles": "CCOCCCNC(=O)c1cn(CC(C)C)c(=O)c2c1c1ccccc1n2C", "Potency": "39.8 µM (active)"}
{"smiles": "CC(=O)c1ccc(S(=O)(=O)N2CCN(c3nc4c(C)c(C)ccc4cc3C#N)CC2)cc1", "activity change, negative = active": -17}
{"smiles": "Cc1nc2ccc(NC(=O)N3CCC(c4ccccc4)C3)cc2nc1C", "note": "(configuration not stated)", "Potency": "10 µM (active)"}
{"smiles": "COc1cc(OC)c(OC)cc1/C=C1\\C=Cc2ccccc21", "activity change, negative = active": -0.657}
{"smiles": "Cc1ccc(S(=O)(=O)N2CCC(C)CC2)cc1C(=O)NCc1ccccn1", "activity change, negative = active": 0.42}
{"smiles": "CCCc1nc2ccccc2c(=O)n1NC(=O)c1c(O)c2ccccc2[nH]c1=O", "activity change, negative = active": -15.9}
{"smiles": "CCOc1ccc(NC(=O)CSc2nnc3c(n2)[nH]c2ccc(S(=O)(=O)N4CCOCC4)cc23)cc1", "activity change, negative = active": 9.8}
{"smiles": "COc1ccc(-c2cc(C(=O)n3cnc4ccccc43)c3ccccc3n2)cc1", "Potency": "31.6 µM (active)"}
{"smiles": "COc1cc2nc(N3CCCN(C)CC3)nc(NC3CC3)c2cc1OC", "activity change, negative = active": 4.13}
{"smiles": "CSc1ncnc2c1ncn2CCCNCC1CCCCC1", "activity change, negative = active": -2.79}
{"smiles": "Cc1cc(=O)[nH]c(SCc2ccc(Cl)cc2)n1", "activity change, negative = active": 0.425}
{"smiles": "CCOC(=O)C1=C(C)c2ccccc2OC1(C)C(=O)OCC", "note": "(configuration not stated)", "activity change, negative = active": 1.75}
{"smiles": "CC(C)c1cc(C(N)=O)c(NC(=O)c2cccc(COc3ccc(Br)cc3)c2)s1", "Potency": "25.1 µM (active)"}
{"smiles": "CC(=O)C1=C(O)C(=O)N(c2ccc(S(N)(=O)=O)cc2)C1c1ccccc1F", "note": "(configuration not stated)", "Potency": "25.1 µM (active)"}
{"smiles": "Cc1ccc(C(=O)NC(=S)NCc2cccnc2)cc1", "activity change, negative = active": 0.84}
